Values joined by “and” are separate entries in the source; they are usually repeats but may differ in a detail not shown here. Identical values can stand only once. Records with an inconclusive call do not appear. Active and inactive are the calls of the source. Calls come from the whole dose curve; as a rule, active = well fitted cell-killing curve with a large enough effect in the repeat runs; inconclusive = weak or mixed curves; inactive = no such curve, though single readings can be large or run the other way.
assay: qHTS assay to identify small molecule antagonists of the peroxisome proliferator-activated receptor delta (PPARd) signaling pathway - cell viability counter screen (AID 743213); conditions: PPARd-bla HEK293H viability, CellTiter-Glo luminescence, 17 h; series mostly up to 62 µM; viability change, negative = cytotoxic: at the top concentration; note: nearly all actives have a fitted effect of over 50% in size
Excerpt: U.S. Tox21 Program National Center for Advancing Translational Sciences [NCATS] NIH Chemical Genomics Center [NCGC] U.S. Environmental Protection Agency [EPA] National Institutes of Environmental Health Sciences [NIEHS] National Toxicology Program [NTP] U.S. Food and Drug Administration [FDA] Tox21 Assay Overview: The peroxisome proliferator-activated receptors (PPARs) are lipid-activated transcription factors of the nuclear receptor superfamily with three distinct subtypes namely PPAR alpha, PPAR delta (PPARd) and PPAR gamma. All these subtypes heterodimerizes with Retinoid X receptor (RXR) and have different physiological functions. […] To identify the compounds that inhibit PPAR-delta signaling, GeneBLAzer PPAR delta UAS-bla HEK293H cell line (Invitrogen, Carlsbad, CA, USA) containing a beta-lactamase reporter gene under the control of an Upstream Activator Sequence (UAS) was used to screen the Tox21 compound library. The cytotoxicity of the Tox21 compound library against the PPARd-bla cell line was tested in parallel by measuring the cell viability using CellTiter-Glo assay (Promega, Madison, WI) in the same wells.
Tox21 Assay Protocol Summary: PPARd-bla cells were dispensed at 3000 cells/5uL/well in 1536-well black wall/clear bottom plates using a Multidrop Combi (Thermo Fisher Scientific, Waltham, MA) dispenser. After the assay plates were incubated at 37 C and 5% CO2 for 5 h, 23 nL of compounds dissolved in DMSO, positive controls or DMSO only was transferred to the assay plate by a Pintool station (Kalypsys, San Diego, CA), followed by addition of 1ul L165041 (300 nM, final concentration in the wells). The assay plates were incubated at 37 C for 17 h, and then 1 uL of LiveBLAzerTM B/G FRET substrate was added using a Bioraptr Flying Reagent Dispenser (FRD) workstation (Beckman Coulter, Indianapolis, IN, USA). The assay plates were incubated at room temperature for 2 h and fluorescence intensity was measured by an Envision plate reader (PerkinElmer, Shelton, CT). For cell viability readout that measures cytotoxicity, 3 ul/well of CellTiter-Glo reagent was added into the assay plates using a Bioraptr FRD. After 30 min incubation at room temperature, the luminescence intensity in the plates was measured using a ViewLux plate reader (PerkinElmer).
% is set by controls: 0 for no effect and ±100 for the full control effect; potency is the fitted concentration of half-maximal effect.

Row | SMILES | Potency | viability change, negative = cytotoxic
1 | OCC1CO1 (stereo not given) | inactive | 
2 | CCCCC1C(=O)NC(=O)N(C2CCCCC2)C1=O (stereo not given) |  | 0.115% (inactive)
3 | CN[C@@H](C)[C@H](O)c1ccccc1 |  | 2.63% (inactive)
4 | CC[N+]1(CCOC(=O)C(O)(c2ccccc2)c2ccccc2)CCCCC1 |  | 0.018% (inactive)
5 | Cc1ncc(C[n+]2csc(CCO)c2C)c(N)n1 |  | 2.19% (inactive)
6 | CCCSP(=S)(OCC)Oc1ccc(SC)cc1 (stereo not given) |  | -0.0107% (inactive)
7 | C[Si](Cn1cncn1)(c1ccc(F)cc1)c1ccc(F)cc1 | 38.9 µM (active) | 
8 | O=C([O-])c1ccccn1.O=C([O-])c1ccccn1.O=C([O-])c1ccccn1.[Cr+3] |  | 16.6% (inactive)
9 | C1CCNCC1 |  | 9.14% [at 80.4 µM] (inactive)
10 | CCC1(CC)C(=O)NC(=O)NC1=O |  | -0.581% (inactive)
11 | CCCCC#N |  | 8.16% (inactive)
12 | CC(C)(C)c1ccc(CCOc2ncnc3ccccc23)cc1 |  | 2.68% (inactive)
13 | CN1CC[C@]23c4c5ccc(O)c4O[C@H]2[C@@H](O)C=C[C@H]3[C@H]1C5 |  | 3.91% [at 80.4 µM] (inactive)
14 | CCC1(C2=NCCN2)Cc2ccccc2O1 (stereo not given) |  | 3.18% (inactive)
15 | CCC(C)(C)c1ccc(O)c(C(C)(C)CC)c1 | 17.2 µM (active) and 38.9 µM (active) | 
16 | C=C(Cl)Cl |  | 16.9% [at 80.4 µM] (inactive)
17 | CCC(=O)O[C@@H]1C=C2CCC3C(CCC4(C)C3CC[C@@H]4OC(=O)CC)C2CC1 (stereo not given in full) |  | 19.9% (inactive)
18 | O=C(N/N=C/c1ccc([N+](=O)[O-])o1)c1cc([N+](=O)[O-])cc([N+](=O)[O-])c1O |  | 4.7% (inactive)
19 | CCCC(C)(COC(N)=O)COC(=O)NC(C)C (stereo not given) |  | 21.6% (inactive)
20 | CCOC(=O)c1cn2nc(OP(=S)(OCC)OCC)cc2nc1C |  | 9.84% (inactive)

Row | SMILES | Potency | viability change, negative = cytotoxic
21 | CC(C)(C)N(NC(=O)c1ccc(Cl)cc1)C(=O)c1ccccc1 |  | 0.835% (inactive)
22 | N#CC1(N=NC2(C#N)CCCCC2)CCCCC1 |  | -2.39% (inactive)
23 | C[C@]12CC[C@H]3[C@@H](CCC4=CC(=O)CC[C@@H]43)[C@@H]1CC[C@@H]2OC(=O)CCc1ccccc1 |  | 18.3% (inactive)
24 | C=CCOC(=O)C(C)(C)OC(=O)c1cc(-n2c(=O)cc(C(F)(F)F)n(C)c2=O)ccc1Cl |  | 4.76% (inactive)
25 | COC(=O)Cc1ccccc1 |  | 0.582% (inactive)
26 | C=CCc1ccc(OC(=O)Cc2ccccc2)c(OC)c1 |  | 1.1% (inactive)
27 | C=CCSSCC=C |  | 5.61% (inactive)
28 | CN1C[C@H](C(=O)N[C@]2(C)O[C@@]3(O)[C@@H]4CCCN4C(=O)[C@H](Cc4ccccc4)N3C2=O)C=C2c3cccc4[nH]cc(c34)C[C@H]21 |  | -28.6% [at 80.4 µM] (inactive)
29 | CC(C)C1(C)N=C(c2ncccc2C(=O)O)NC1=O (stereo not given) |  | 6.41% (inactive)
30 | CCCCCl |  | -19.4% [at 80.4 µM] (inactive)
31 | FC(F)OC(F)(F)C(F)Cl (stereo not given) |  | 0.472% (inactive)
32 | CC(C)(C)CC(C)(C)c1ccc(O)cc1 | 27.5 µM (active) | 
33 | Clc1ccc(Cl)c(Cl)c1 | inactive | 
34 | CCN(C(C)=O)c1cccc(-c2ccnc3c(C#N)cnn23)c1 |  | -6.25% (inactive)
35 | CCOP(=S)(S)OCC |  | -8.4% [at 80.4 µM] (inactive)
36 | O=CC=O |  | -1.57% [at 80.4 µM] (inactive)
37 | OC[P+](CO)(CO)CO |  | -1.73% (inactive)
38 | Nc1cccc2ccccc12 | inactive | 
39 | NP(N)(=O)NC(=O)c1ccc(F)cc1 |  | -9.14% (inactive)
40 | CCCCCCCCCCCCN(C)C |  | 9.58% (inactive)
